Among all 220,000 compounds or so, about 530 (0.24%) were called active. The full list was thinned out, with actives kept by preference. Measured potencies and affinities stand elsewhere. Values without a mark were called inactive. No stated cut-off is given here; in the data, active means inhibition above about 13%; inconclusive means no clear call, values can overlap the other calls; inactive means below that.
Target: Bifunctional protein GlmU (Mycobacterium tuberculosis (strain ATCC 25618 / H37Rv)) (UniProt P9WMN3)
Sequence (P9WMN3 whole entry, looked up): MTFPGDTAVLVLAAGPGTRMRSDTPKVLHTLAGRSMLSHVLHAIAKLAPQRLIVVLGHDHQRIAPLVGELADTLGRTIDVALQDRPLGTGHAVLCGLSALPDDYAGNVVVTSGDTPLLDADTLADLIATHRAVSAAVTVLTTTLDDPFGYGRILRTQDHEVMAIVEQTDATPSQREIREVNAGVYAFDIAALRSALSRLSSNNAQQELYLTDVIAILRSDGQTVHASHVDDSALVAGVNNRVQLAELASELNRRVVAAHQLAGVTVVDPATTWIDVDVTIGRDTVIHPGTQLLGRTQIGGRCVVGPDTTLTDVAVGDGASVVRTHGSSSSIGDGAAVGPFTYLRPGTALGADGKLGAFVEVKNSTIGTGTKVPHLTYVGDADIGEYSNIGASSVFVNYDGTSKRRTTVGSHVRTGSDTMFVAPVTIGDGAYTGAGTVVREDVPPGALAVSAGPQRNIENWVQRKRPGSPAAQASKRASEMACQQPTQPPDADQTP
Test: inhibition of mycobacterial GlmU enzyme – biochemical, glucosamine-1-phosphate acetyltransferase (AID 1376);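 further: 0% = complete reaction with vehicle and 100% = reaction without substrate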
Details: M. tuberculosis GlmU acetyltransferase enzyme assay; hits give high values;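 tested at 30 µM in the primary screen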

SMILES	inhibition
Cc1ccc(N=CC2=C(O)CC(C)(C)CC2=O)nc1	0.57%
CCN(CC)S(=O)(=O)c1cc(NC(=O)COC(=O)CCC(=O)c2cccs2)ccc1C	1.97%
NC(=O)C1(N2CCCCC2)CCN(C(=S)Nc2cc(F)cc(F)c2)CC1	3.46%
COc1ccc(CC(=O)Nc2c3c(nn2-c2cccc(C)c2C)CS(=O)C3)cc1 (configuration not stated)	0.63%
O=C1C(Cl)=C(Nc2ccccc2O)C(=O)N1c1ccccc1	42.6% (active)
CC(C)(Oc1ccc(CCNC(=O)c2ccc(-c3ccc(Cl)cc3)o2)cc1)C(=O)O	8.95%
CC(C)S(=O)(=O)C1=NSC2=NC(=O)/C(=C\c3ccc(-c4ccccc4)o3)C(=N)N21	4.83%
Cc1cccc(OCc2nnc(SCc3cc(=O)n4cc(Br)ccc4n3)o2)c1	7.11%
Nc1c(C(=O)O)ccc2c1C(=O)c1ccccc1C2=O	5.83%
Nc1nc(=S)c2ncn(C3OC(CO)C(O)C3O)c2[nH]1 (configuration not stated)	20.9% (active)
COc1ccc2ccccc2c1C1CC(=O)N2CN(C3CCCCC3)CSC2=C1C#N (configuration not stated)	7.17%
CCN(CC)c1ccc(N=Nc2ncn[nH]2)cc1	-1.86%
Nc1c(C(=O)c2ccc(F)cc2)oc2ccccc12	1.74%
CC(=O)Nc1ccc(Nc2nc(C)c([N+](=O)[O-])c(Nc3ccccc3)n2)cc1	5.98%
O=C(O)Cn1nc(-c2ccc(F)cc2)oc1=O	-1.78%
Cc1cc(C(=O)O)ccc1-c1ccc(/C=C2\NC(=O)N(Cc3ccc(F)cc3)C2=O)o1	13.9% (active)
CC(=O)Nc1ccc(OCC(O)CN2CCN(c3cccc(Cl)c3)CC2)cc1 (configuration not stated)	-0.54%
CCCNC(=O)Cn1sc2nc(C)cc(C)c2c1=O	9.09%
O=C(O)c1ccc(Oc2c(C(F)(F)F)oc3cc(O)ccc3c2=O)cc1	-3.31%
CCCNC(=O)c1ccc(Cn2cc(C(F)(F)F)ccc2=O)cc1	0.72%
COc1ccc(C(=O)Cc2ccc(F)cc2)c(OC)c1	8.08%
O=C(OC1Cn2c(=O)ccc(=O)n2C1)c1ccc([N+](=O)[O-])cc1	1.59%
O=C(COc1ccc(S(=O)(=O)NC2CCCCC2)cc1)N1CCN(c2ccc(F)cc2)CC1	-2.74%
COc1nc(-c2ccccc2)ccc1-c1noc(-c2cccs2)n1	-3.99%
Cc1c2cc(O)c(=O)cc-2oc2cc(O)c(O)cc12	27.1% (active)
O=C(c1ccc(C(F)(F)F)cc1)c1c[nH]c(C(=O)NCCCn2ccnc2)c1	-1.27%

SMILES	inhibition
C/C(Cl)=C/Cn1c(NCCCn2ccnc2)nc2c1c(=O)[nH]c(=O)n2C	-3.26%
CC(C)(C)N1C(=O)c2ccccc2NC(=O)N1Cc1ccccc1	-6.09%
Cc1c(N=Nc2c(-c3ccc([N+](=O)[O-])cc3)[nH]n(C(N)=S)c2=O)cccc1[N+](=O)[O-]	14.5% (active)
CC(C)(C)C1CCC(=NNC(=O)CC(=O)NCc2ccccc2)CC1 (configuration not stated)	0.32%
Cc1ccc(NC(=O)CS(=O)CC(=O)NC2CCN(Cc3ccccc3)CC2)c(C)c1 (configuration not stated)	5.17%
CCOc1ccc(NC(=S)N2CCc3cc(OC)c(OC)cc3C2COc2ccc3c(C)cc(=O)oc3c2)cc1 (configuration not stated)	1.27%
Cc1n[nH]c(=O)nc1N/N=C/c1ccc(O)c([N+](=O)[O-])c1	5.79%
COc1ccc2nc3sc(C(=O)NCCN4CCc5ccccc5C4)cc3cc2c1	15% (active)
O=C(O)c1cc2nccc(-c3ccco3)n2n1	3.14%
C=C(C)CNC(=S)N/N=C/c1ccc([N+](=O)[O-])cc1	3.43%
COc1ccc(Cc2c(O)nc(SCC(=O)c3ccc(OC)cc3)[nH]c2=O)cc1	2.96%
CCCCn1c(SCC(=O)NCc2ccccc2)nc2ccc(N3CCOCC3)cc2c1=O	14.2% (active)
CC(=O)Nc1cccc(OCc2ccc(S(=O)(=O)Cc3ccccc3)cc2)c1	-12.3%
Cc1nnc(SCC(=O)Nc2ccc(-c3nc4ccccc4s3)cc2)s1	6.16%
O=C(O)c1cccc(-n2cccc2/C=C2\SC(=O)N(Cc3ccccc3F)C2=O)c1	14.4% (active)
O=C(CSc1nnc(-c2ccncc2)o1)NC1C2CC3CC(C2)CC1C3 (configuration not stated)	1.35%
O=C1CC(N(O)c2ccccc2)C(=O)N1Cc1ccccc1 (configuration not stated)	8.24%
CSc1nccc(-c2c(-c3ccc(Cl)cc3)noc2C)n1	2.51%
C#Cc1ccc([C@H]2C=C(C(=O)NC3CC3)O[C@@H](OCC)[C@@H]2CCCO)cc1	3.19%
Nc1nc(SCC(=O)NCc2ccccc2)n[nH]1	0.23%
NS(=O)(=O)c1ccc(NC(=O)CSc2nnc(COc3ccccc3Cl)n2C2CC2)cc1	13.3% (active)
COc1ccc(OCC(O)Cn2c(Br)nc3c2c(=O)[nH]c(=O)n3C)cc1 (configuration not stated)	-0.99%
O=[N+]([O-])c1ccc(N2CCN(CCO)CC2)c2ncccc12	-1.16%
CC1=C(C/C(C)=C/c2ccccc2)/C(=C/CO)[C@@H]2OC(=O)O[C@]2(C)C12CC2	3.53%
O=C(O)c1nc2ccccc2nc1C(=O)O	-0.04%
CN1CCN(C(=O)C2=C[C@@H](C3CCCCC3)C[C@@H](OCc3ccc(CO)cc3)O2)CC1	0.67%

Source: PubChem BioAssay AID1376 (SRMLSC, 2008)
